# Measurements taken from paper PMC7862700, “An all-to-all approach to the identification of sequence-specific readers for epigenetic DNA modifications on cytosine”.
# What was measured:
# Experiment in all cases: DAPPL (digital affinity profiling via proximity ligation, sequencing); 10 mM Tris-HCl pH 7.5, 50 mM NaCl, 1 mM DTT, 4% glycerol, room temperature, 30 min; GST-TFs on glutathione beads, 16-mer random dsDNA library, 0.1% formaldehyde crosslink after washing; high values mean tight binding
# FLI1 = target: T1, FLI1 (Homo sapiens, UniProt Q01543 1-452); details: protein: recombinant; tags: N-terminal GST; dsDNA, one strand shown
# T1 sequence: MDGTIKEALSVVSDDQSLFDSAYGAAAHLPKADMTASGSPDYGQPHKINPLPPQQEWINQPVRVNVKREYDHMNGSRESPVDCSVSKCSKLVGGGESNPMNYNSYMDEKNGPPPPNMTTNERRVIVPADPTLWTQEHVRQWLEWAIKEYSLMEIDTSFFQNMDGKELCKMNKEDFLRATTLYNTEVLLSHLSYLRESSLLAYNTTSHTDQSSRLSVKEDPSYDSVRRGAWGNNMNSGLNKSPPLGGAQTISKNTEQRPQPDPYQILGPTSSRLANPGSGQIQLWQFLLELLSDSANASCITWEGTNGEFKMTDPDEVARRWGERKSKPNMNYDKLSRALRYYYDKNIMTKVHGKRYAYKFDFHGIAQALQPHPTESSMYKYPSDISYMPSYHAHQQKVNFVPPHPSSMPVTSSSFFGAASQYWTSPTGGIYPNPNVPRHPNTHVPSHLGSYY
# Method in brief: (§1)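 Human transcription factors were made in yeast as GST fusions, captured on glutathione beads and barcoded with DNA. With a tag-only sample included, the pool was incubated with 200 nmole of a random double-stranded 16-mer DNA library in Tris/NaCl/DTT/glycerol buffer at room temperature for 30 min, then crosslinked with 0.1% formaldehyde after washing, ligated by proximity, amplified and sequenced. For binding signal, each hexamer's read frequency for a factor is divided by its frequency for the tag-only sample.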
# ELK1 = target: T2, ELK1 (Homo sapiens, UniProt P19419 1-428); details: protein: recombinant; tags: N-terminal GST; dsDNA, one strand shown
# T2 sequence: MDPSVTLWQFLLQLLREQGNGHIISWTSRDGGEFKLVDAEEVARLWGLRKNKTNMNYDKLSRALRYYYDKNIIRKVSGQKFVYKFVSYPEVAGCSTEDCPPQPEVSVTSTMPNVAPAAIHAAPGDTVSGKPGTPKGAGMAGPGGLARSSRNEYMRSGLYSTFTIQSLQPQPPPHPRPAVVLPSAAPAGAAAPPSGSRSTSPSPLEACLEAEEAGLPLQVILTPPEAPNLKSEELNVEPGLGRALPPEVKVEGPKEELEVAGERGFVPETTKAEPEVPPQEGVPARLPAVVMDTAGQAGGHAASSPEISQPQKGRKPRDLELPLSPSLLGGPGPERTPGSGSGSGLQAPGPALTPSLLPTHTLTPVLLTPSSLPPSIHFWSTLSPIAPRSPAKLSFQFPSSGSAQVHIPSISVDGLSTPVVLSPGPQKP
# Method in brief: as §1
# GABPA = target: T3, GABPA (Homo sapiens, UniProt Q06546 1-454); details: protein: recombinant; tags: N-terminal GST; dsDNA, one strand shown
# T3 sequence: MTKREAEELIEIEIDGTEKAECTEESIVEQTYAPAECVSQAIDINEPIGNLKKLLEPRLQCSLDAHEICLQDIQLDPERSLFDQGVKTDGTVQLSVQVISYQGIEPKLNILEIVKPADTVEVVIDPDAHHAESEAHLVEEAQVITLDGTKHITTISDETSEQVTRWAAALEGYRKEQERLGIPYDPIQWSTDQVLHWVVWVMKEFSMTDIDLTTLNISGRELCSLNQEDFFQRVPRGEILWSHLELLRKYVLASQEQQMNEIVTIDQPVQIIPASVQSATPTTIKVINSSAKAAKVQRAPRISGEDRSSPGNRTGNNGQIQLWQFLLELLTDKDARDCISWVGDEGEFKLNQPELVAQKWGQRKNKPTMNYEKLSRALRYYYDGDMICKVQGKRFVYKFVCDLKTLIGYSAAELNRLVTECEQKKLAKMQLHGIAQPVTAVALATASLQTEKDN
# Method in brief: as §1
# ERG = target: T4, ERG (Homo sapiens, UniProt P11308 1-479); details: protein: recombinant; tags: N-terminal GST; dsDNA, one strand shown
# T4 sequence: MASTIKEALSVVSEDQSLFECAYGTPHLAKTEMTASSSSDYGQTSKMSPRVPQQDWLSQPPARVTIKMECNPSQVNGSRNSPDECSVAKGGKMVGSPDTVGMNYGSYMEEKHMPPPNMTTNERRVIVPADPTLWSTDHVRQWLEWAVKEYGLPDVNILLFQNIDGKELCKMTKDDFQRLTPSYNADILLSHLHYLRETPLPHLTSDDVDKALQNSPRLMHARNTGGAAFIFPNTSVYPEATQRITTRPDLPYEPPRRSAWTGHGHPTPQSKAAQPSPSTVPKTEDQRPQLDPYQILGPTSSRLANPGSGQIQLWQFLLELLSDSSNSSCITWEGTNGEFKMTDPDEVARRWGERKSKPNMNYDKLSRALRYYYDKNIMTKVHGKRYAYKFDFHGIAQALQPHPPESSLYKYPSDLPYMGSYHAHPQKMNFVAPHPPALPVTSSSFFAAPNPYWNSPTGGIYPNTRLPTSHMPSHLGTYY
# Method in brief: as §1
# ELF1 = ELF1 (Homo sapiens, UniProt P32519 1-619); details: protein: recombinant; tags: N-terminal GST; dsDNA, one strand shown
# ELF1, sequence (P32519 whole entry): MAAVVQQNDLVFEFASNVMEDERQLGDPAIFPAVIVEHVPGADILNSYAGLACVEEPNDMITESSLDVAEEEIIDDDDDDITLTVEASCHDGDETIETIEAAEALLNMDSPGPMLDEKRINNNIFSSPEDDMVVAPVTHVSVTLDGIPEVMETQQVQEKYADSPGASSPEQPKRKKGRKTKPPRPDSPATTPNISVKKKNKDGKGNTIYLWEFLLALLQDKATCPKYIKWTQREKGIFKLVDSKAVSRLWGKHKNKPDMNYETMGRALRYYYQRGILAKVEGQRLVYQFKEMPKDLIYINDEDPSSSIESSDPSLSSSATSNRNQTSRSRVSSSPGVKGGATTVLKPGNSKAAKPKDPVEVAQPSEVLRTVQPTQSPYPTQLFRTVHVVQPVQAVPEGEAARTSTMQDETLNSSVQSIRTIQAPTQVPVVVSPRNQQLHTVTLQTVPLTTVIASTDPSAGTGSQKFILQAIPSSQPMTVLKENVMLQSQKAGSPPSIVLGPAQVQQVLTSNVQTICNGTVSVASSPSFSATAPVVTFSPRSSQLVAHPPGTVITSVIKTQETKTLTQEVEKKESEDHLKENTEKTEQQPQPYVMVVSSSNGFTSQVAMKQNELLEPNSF
# Method in brief: as §1
# EHF = target: T5, EHF (Homo sapiens, UniProt Q9NZC4 1-300); details: protein: recombinant; tags: N-terminal GST; dsDNA, one strand shown
# T5 sequence: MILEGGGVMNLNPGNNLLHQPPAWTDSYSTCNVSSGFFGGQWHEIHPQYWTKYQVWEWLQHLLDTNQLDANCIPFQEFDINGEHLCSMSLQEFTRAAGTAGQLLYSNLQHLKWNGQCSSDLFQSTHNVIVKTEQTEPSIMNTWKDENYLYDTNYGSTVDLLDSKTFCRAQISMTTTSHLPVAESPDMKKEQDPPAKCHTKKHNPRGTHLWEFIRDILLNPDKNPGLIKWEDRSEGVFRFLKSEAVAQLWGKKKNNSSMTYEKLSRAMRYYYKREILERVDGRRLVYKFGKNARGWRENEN
# Method in brief: as §1
# SPI1 = SPI1 (Homo sapiens, UniProt P17947 1-270); details: protein: recombinant; tags: N-terminal GST; dsDNA, one strand shown
# Method in brief: as §1
# SPIB = SPIB (Homo sapiens, UniProt Q01892 1-262); details: protein: recombinant; tags: N-terminal GST; dsDNA, one strand shown
# SPIB, sequence (Q01892 whole entry): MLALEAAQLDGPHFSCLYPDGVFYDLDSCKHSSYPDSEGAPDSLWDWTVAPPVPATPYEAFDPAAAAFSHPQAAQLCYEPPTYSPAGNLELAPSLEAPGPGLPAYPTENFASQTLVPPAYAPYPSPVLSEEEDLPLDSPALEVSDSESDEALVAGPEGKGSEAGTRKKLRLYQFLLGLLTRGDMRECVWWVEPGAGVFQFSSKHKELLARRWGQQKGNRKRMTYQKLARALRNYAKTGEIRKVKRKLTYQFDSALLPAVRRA
# Method in brief: as §1
# ELK3 = target: T6, ELK3 (Homo sapiens, UniProt P41970 1-407); details: protein: recombinant; tags: N-terminal GST; dsDNA, one strand shown
# T6 sequence: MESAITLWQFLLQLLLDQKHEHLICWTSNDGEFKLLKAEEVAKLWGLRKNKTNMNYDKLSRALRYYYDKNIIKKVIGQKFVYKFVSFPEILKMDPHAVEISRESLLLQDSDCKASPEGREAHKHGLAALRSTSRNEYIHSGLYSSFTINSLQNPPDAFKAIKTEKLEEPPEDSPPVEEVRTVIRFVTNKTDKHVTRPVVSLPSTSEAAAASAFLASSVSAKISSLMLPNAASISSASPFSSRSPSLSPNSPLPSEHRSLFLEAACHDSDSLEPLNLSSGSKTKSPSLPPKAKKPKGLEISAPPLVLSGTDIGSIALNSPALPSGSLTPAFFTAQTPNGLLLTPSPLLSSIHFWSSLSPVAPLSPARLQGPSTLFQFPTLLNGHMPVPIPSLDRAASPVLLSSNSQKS
# Method in brief: as §1
# FEV = target: T7, FEV (Homo sapiens, UniProt Q99581 1-238); details: protein: recombinant; tags: N-terminal GST; dsDNA, one strand shown
# T7 sequence: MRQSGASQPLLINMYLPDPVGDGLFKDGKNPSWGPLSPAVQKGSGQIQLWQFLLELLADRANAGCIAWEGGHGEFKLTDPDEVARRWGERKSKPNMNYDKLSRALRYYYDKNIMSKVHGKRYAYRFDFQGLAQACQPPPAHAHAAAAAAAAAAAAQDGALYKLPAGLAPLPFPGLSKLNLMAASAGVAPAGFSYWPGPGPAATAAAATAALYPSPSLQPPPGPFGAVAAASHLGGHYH
# Method in brief: as §1
# ETV5 = ETV5 (Homo sapiens, UniProt P41161 1-510); details: protein: recombinant; tags: N-terminal GST; dsDNA, one strand shown
# ETV5, sequence (P41161 whole entry): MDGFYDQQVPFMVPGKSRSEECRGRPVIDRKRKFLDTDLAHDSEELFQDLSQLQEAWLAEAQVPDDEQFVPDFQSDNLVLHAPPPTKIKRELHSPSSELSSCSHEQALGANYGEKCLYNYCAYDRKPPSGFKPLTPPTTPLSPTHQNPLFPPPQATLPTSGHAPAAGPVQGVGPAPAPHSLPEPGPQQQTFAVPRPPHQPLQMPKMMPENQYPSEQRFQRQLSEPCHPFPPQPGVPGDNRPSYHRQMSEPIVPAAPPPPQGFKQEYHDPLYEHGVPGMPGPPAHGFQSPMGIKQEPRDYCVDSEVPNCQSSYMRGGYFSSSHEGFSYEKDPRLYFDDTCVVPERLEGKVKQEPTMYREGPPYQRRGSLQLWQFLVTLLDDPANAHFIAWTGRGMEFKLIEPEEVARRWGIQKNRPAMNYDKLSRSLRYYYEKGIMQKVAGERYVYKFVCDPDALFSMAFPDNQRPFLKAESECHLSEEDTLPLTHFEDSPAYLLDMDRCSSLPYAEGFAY
# Method in brief: as §1
# HSF1 = HSF1 (Homo sapiens, UniProt Q00613 1-529); details: protein: recombinant; tags: N-terminal GST; chain copies: 3; dsDNA, one strand shown
# HSF1, sequence (Q00613 whole entry): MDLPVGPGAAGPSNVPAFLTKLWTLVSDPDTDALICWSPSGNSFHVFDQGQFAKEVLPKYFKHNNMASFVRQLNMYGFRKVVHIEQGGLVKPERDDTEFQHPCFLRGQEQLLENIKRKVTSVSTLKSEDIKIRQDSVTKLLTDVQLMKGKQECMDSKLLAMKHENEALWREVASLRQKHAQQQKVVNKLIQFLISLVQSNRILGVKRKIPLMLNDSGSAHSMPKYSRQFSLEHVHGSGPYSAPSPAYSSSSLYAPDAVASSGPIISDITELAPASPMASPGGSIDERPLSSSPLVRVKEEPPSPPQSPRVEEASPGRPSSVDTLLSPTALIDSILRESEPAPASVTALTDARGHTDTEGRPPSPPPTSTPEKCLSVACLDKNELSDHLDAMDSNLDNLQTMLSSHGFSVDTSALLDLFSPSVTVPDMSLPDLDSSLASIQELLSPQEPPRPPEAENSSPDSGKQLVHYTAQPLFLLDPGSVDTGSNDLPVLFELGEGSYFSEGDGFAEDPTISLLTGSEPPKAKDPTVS
# Method in brief: as §1
# SPIC = target: T8, SPIC (Homo sapiens, UniProt Q8N5J4 1-248); details: protein: recombinant; tags: N-terminal GST; dsDNA, one strand shown
# T8 sequence: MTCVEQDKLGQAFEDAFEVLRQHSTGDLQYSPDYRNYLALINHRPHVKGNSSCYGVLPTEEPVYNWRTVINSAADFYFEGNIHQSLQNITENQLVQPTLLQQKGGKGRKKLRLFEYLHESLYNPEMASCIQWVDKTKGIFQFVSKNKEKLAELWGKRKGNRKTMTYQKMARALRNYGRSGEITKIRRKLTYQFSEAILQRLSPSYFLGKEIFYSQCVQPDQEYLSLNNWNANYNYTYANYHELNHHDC
# Method in brief: as §1
# ELF4 = ELF4 (Homo sapiens, UniProt Q99607 1-663); details: protein: recombinant; tags: N-terminal GST; dsDNA, one strand shown
# ELF4, sequence (Q99607 whole entry): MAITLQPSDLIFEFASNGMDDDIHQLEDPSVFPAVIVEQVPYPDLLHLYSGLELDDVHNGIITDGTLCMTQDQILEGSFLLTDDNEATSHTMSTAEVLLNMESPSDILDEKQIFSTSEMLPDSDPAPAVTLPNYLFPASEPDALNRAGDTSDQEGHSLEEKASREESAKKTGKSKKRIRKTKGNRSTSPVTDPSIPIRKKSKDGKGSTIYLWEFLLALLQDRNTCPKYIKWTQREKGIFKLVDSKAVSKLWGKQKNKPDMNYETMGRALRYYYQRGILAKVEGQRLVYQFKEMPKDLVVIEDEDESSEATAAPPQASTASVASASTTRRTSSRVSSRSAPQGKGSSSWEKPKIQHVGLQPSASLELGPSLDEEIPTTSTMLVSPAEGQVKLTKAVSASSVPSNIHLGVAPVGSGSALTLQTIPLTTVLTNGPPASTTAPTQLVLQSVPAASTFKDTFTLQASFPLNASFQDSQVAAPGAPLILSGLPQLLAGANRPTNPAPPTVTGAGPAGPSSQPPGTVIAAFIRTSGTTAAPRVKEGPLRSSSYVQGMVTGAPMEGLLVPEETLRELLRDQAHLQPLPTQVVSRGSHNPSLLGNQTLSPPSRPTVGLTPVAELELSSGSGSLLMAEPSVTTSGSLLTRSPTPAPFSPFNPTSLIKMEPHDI
# Method in brief: as §1
# ELK4 = target: T9, ELK4 (Homo sapiens, UniProt P28324-2 1-405); details: protein: recombinant; tags: N-terminal GST; dsDNA, one strand shown
# T9 sequence: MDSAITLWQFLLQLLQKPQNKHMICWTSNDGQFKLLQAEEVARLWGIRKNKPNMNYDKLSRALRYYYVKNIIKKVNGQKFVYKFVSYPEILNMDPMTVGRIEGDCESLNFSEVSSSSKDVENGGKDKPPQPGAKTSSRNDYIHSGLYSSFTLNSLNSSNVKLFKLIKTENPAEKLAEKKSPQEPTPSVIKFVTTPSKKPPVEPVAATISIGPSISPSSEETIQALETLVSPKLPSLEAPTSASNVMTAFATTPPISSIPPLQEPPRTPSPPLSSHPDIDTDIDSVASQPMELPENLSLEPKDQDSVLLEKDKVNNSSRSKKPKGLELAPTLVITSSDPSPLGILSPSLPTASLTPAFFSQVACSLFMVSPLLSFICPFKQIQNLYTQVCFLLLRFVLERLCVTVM
# Method in brief: as §1
# ETV2 = target: T10, ETV2 (Homo sapiens, UniProt O00321 1-342); details: protein: recombinant; tags: N-terminal GST; dsDNA, one strand shown
# T10 sequence: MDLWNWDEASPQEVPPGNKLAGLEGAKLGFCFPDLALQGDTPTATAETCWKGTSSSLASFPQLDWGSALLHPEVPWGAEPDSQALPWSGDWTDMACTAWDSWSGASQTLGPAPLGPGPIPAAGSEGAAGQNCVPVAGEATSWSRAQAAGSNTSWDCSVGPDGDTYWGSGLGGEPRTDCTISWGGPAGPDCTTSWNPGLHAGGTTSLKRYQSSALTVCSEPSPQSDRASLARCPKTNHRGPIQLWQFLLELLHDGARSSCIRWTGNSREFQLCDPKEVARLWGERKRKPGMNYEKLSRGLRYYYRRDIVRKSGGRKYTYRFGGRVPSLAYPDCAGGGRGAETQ
# Method in brief: as §1
# ELF3 = target: T11, ELF3 (Homo sapiens, UniProt P78545 1-371); details: protein: recombinant; tags: N-terminal GST; dsDNA, one strand shown
# T11 sequence: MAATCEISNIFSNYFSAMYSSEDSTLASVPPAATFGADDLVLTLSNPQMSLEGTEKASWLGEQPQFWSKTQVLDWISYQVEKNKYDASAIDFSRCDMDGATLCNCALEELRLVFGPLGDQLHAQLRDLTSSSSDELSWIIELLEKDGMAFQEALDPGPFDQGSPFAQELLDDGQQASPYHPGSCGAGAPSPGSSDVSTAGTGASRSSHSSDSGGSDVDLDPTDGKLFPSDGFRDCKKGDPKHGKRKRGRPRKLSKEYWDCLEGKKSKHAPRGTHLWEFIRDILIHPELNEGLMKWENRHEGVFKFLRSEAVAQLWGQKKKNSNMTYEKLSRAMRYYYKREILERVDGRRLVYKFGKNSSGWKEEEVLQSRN
# Method in brief: as §1
# CRX = CRX (Homo sapiens, UniProt O43186 1-299); details: protein: recombinant; tags: N-terminal GST; dsDNA, one strand shown
# CRX, sequence (O43186 whole entry): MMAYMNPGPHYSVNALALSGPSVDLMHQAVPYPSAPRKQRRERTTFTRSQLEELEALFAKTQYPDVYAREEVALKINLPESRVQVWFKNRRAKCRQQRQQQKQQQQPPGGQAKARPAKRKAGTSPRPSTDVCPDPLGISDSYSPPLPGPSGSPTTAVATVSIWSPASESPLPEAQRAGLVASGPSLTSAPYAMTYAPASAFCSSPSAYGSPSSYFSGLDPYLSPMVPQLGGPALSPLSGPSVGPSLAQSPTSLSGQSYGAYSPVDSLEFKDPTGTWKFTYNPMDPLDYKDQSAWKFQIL
# Method in brief: as §1
# ETV1 = ETV1 (Homo sapiens, UniProt P50549 1-477); details: protein: recombinant; tags: N-terminal GST; dsDNA, one strand shown
# ETV1, sequence (P50549 whole entry): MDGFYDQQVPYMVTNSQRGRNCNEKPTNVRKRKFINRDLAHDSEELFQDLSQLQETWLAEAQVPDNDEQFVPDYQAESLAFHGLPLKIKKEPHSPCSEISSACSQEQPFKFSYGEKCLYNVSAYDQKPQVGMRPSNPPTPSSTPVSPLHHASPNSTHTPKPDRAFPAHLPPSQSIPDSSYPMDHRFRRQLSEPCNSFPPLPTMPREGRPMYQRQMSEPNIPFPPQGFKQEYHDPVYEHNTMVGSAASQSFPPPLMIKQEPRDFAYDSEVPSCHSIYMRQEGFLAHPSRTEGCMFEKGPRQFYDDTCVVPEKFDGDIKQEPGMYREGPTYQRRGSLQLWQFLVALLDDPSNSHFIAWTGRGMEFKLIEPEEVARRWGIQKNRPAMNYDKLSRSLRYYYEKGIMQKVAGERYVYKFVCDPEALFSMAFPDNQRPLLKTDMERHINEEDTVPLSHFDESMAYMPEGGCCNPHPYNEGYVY
# Method in brief: as §1
sequence,measurement,setting,value
ACAACT,binding signal,FLI1,"1.36 fold enrichment (6-mer frequency, TF over GST control)"
same,binding signal,ELK1,"1.4 fold enrichment (6-mer frequency, TF over GST control)"
same,binding signal,GABPA,"1.4 fold enrichment (6-mer frequency, TF over GST control)"
same,binding signal,ERG,"1.41 fold enrichment (6-mer frequency, TF over GST control)"
same,binding signal,ELF1,"1.46 fold enrichment (6-mer frequency, TF over GST control)"
same,binding signal,EHF,"1.2 fold enrichment (6-mer frequency, TF over GST control)"
same,binding signal,SPI1,"1.41 fold enrichment (6-mer frequency, TF over GST control)"
same,binding signal,SPIB,"1.35 fold enrichment (6-mer frequency, TF over GST control)"
same,binding signal,ELK3,"1.5 fold enrichment (6-mer frequency, TF over GST control)"
same,binding signal,FEV,"1.35 fold enrichment (6-mer frequency, TF over GST control)"
same,binding signal,ETV5,"1.32 fold enrichment (6-mer frequency, TF over GST control)"
same,binding signal,HSF1,"1.11 fold enrichment (6-mer frequency, TF over GST control)"
same,binding signal,SPIC,"1.39 fold enrichment (6-mer frequency, TF over GST control)"
same,binding signal,ELF4,"1.36 fold enrichment (6-mer frequency, TF over GST control)"
same,binding signal,ELK4,"1.34 fold enrichment (6-mer frequency, TF over GST control)"
same,binding signal,ETV2,"1.29 fold enrichment (6-mer frequency, TF over GST control)"
same,binding signal,ELF3,"1.42 fold enrichment (6-mer frequency, TF over GST control)"
same,binding signal,CRX,"1.02 fold enrichment (6-mer frequency, TF over GST control)"
same,binding signal,ETV1,"1.27 fold enrichment (6-mer frequency, TF over GST control)"
